The whole screen tested about 350,000 compounds, of which about 2,400 (0.69%) were called active. Shown is part of a subset that was picked to be rich in actives. Values without a mark were called inactive. Cut-off read from the data, not from the text of the source: active = inhibition above about 41%; inconclusive = no clear call, values can overlap the other calls; inactive = below that.

As a reminder, the inhibition is the drop in the measured response relative to a control, in per cent.

The test is described as follows: blockers of LMP1-induced NF-kB reporter signal – cell-based, luminescence, single point, primary screen (AID 504558).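 Note: 0% = neutral control wells and 100% = reference inhibitor control.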 The following applies: LMP1-induced NF-kappaB luciferase reporter cells, at 12.5 µM, active compounds read high. For orientation: In a reporter assay the amount or activity of a reporter protein is the signal.
As for `COc1ccc(CN2C(=O)C(CC(=O)NCc3cccc4ccccc34)CC(C(=O)N3CCOCC3)=C2C)cc1` (centres undefined), the inhibition is 1.6%. The result for `Cc1ccc(Cc2c(-c3ccc(C)cc3)nc3c4ccccc4ccn23)cc1` reads -19.4%; that for `CCN(CC)C(=O)C1=C(C)N(Cc2ccc(C(C)(C)C)cc2)C(=O)C(CC(=O)NCc2cccc3ccccc23)C1` (centres undefined), -0.881%. Next, `Cc1csc(SCC(=O)Nc2ccc(C)c(S(=O)(=O)N(C)C)c2)n1`: -5.08%; `Cc1nc2ccccc2c(C(=O)O)c1-c1ccccn1`: 3.33%. As to `NC(=S)NN=Cc1ccc(OC(=O)COc2cc(Cl)c(Cl)cc2Cl)cn1`, the inhibition was 12.2%. Next, `CCc1ccc(CN(C)C(=O)CCc2nnc(-c3ccc(-c4ccccc4)cc3)o2)nc1`: 5.34%; `O=C(N/N=C/c1ccccc1O)C1CCCC1`: 0.696%; `COc1ccc(Cn2c(=O)oc3ccccc32)cc1`: -3.08%. Next, `COC(=O)CCNc1ccc2c(c1)OCCO2`: 45.2% (active). For `COc1ccc(CNc2ncnc3ccccc23)cc1`, the inhibition was 41.7% (active). The result for `O=C(OCC(=O)N1CCCCCC1)c1cccc(Cl)c1Cl` reads -36.1%.

Consider `C/C(=N\OCC(=O)O)c1ccc(Cl)cc1`, for which the inhibition was -9.17%. Next, `Cc1ccn2cc(C(=O)NC3CCN(Cc4ccccc4)CC3)nc2c1`: 5.73%.

For `Cc1nc2ccccn2c(=O)c1NC(=O)c1ccc(Br)o1`, the inhibition was 1.95%. Next, `CN1OC[C@@H]2CN[C@H](c3ccc(-c4ccccc4)cc3)C[C@@H]21`: -14.4%. The result for `COc1cc(-c2nnc(NC(=O)CS(=O)(=O)c3ccc(Cl)cc3)o2)cc(OC)c1OC` reads 3.37%; that for `CC(C)C(C)NC(=O)COc1nc2ccccc2nc1N(C)C1CCCCC1` (centres undefined), -16%. Next, `Cc1ccc(-c2cc(N)on2)cc1`: -11.1%; `O=C(/C=C\c1ccc2c(c1)OCO2)NC1(C(=O)Nc2ccc3c(c2)OCCO3)CCCCC1`: -3.03%. Turning to `COc1ccc(S(=O)(=O)N2CCC(C(=O)NCCC(=O)Nc3ccccc3OC)CC2)cc1`, the inhibition is 1.21%.

Take `COc1ccc(CCNC(=O)C2CCCN2C(=O)Nc2ccccc2)cc1OC` (centres undefined): the inhibition was -0.848%. With `C=CC(=O)OCCOCCOCCOCCOC(=O)C=C`, the inhibition is 83.3% (active). As for `Cc1ccc(S(=O)(=O)N(CCc2ccccc2)c2ccc3c(c2)C2CC3CCN2C(=O)OCc2ccccc2)cc1` (centres undefined), the inhibition was -3.7%.

As for `Oc1ccc(N2CCN(C(=S)NCc3ccccc3)CC2)cc1`, the inhibition is 50.7% (active). Take `COCC(=O)N(C)C[C@H]1Oc2cc(Br)ccc2S(=O)(=O)N([C@H](C)CO)C[C@H]1C`: the inhibition was 0.42%.

For the molecule `COc1cccc(OCC(=O)NCCS(=O)(=O)N2CCN(c3ccccc3)CC2)c1`, the inhibition was 1.31%.

As for `CC(=O)NNC(=O)c1csc(Cc2c(Cl)sc3ccc(Cl)cc23)n1`, the inhibition was 8.06%. Next, `COc1ccc(CN2C[C@H]3CON(C)[C@H]3C[C@H]2c2ccc(-c3cccc(F)c3)cc2)cc1`: 6.65%. `COC(=O)c1[nH]c2cccc(C)c2c1NC(=O)CN1CCCc2ccccc21`: the inhibition is 87.4% (active). Next, `COc1ccc(Cl)cc1NC(=O)CN(C)C(=O)c1cn(-c2ccccc2)nc1-c1cccs1`: 2.49%. The result for `Cc1cccc(NC(=O)c2nc(S(=O)(=O)Cc3ccccc3)ncc2Cl)c1` reads 19.5%. The result for `C[C@H]1CN([C@@H](C)CO)C(=O)c2cc(-c3ccccc3F)cnc2O[C@H]1CN(C)C(=O)C1CCOCC1` reads -4.67%; that for `CCOc1ccc(NS(=O)(=O)c2ccc(C(=O)NCC3CCCO3)cc2)cc1` (centres undefined), -2.59%; that for `CN1CCN(c2ccncc2S(=O)(=O)N2CCCC2)CC1`, -0.542%.

Consider `Cc1cc(C)nc(-n2nc(C)cc2NC(=O)c2ccc(F)cc2F)n1`, for which the inhibition was -4.13%.

On to `O=C(Nc1ccc(N2CCN(C(=O)C3CC3)CC2)cc1)c1cccs1`, for which the inhibition was 4.6%. The result for `Cc1ccccc1C1=N/C(=C/c2cccnc2)C(=O)O1` reads 3.85%.

As for `O=C(CCc1ccc(O)cc1)NN=Cc1cc(Br)ccc1O`, the inhibition is 6.93%. Next, `S=C(NN=Cc1ccccn1)Nc1ccccn1`: 76.3% (active).

Take `c1ccc(CNCc2ccc(CNCc3ccccc3)cc2)cc1`: the inhibition is -5.41%. Next, `Cc1csc(NC(=O)c2ccc(-c3ccc(Cl)cc3Cl)o2)n1`: 5.23%; `CC(CN1CCOCC1)OC(=O)c1ccc(Cl)cc1Cl` (centres undefined): -3.67%; `O=C(N=C1SC2CS(=O)(=O)CC2N1Cc1ccccc1)c1ccccc1` (centres undefined): 1.35%. Next, `Cc1ccc([C@H]2N[C@]3(CCCN(Cc4ccccc4)C3=O)[C@H]3C(=O)N(Cc4ccccc4)C(=O)[C@@H]23)cc1`: 4.09%; `Cc1cccc(Nc2nc(NCCO)nc(N3CCCC3)n2)c1`: 7.29%. In the case of `O=C(c1cc2cc(Br)cc(Br)c2oc1=O)N1CCOCC1`, the inhibition is 83.6% (active). Next, `CC(=NNC(N)=O)C1CC2CCC1CC2` (centres undefined): 4.52%; `CC(C)c1cc(C(=O)NC2CCCCCC2)c2ccccc2n1`: -2.77%.

On to `O=C(c1ccccc1)N1CCN(c2cc(-c3ccccc3)nc3cc(-c4cccc(Cl)c4)nn23)CC1`, for which the inhibition was -2.14%. Take `NC(CSC(c1ccccc1)(c1ccccc1)c1ccc(-c2ccccc2)cc1)C(=O)O` (centres undefined): the inhibition is -1.87%. The result for `C[C@H]1Cn2cnc(C(=O)N[C@@H](Cc3c[nH]c4ccccc34)C(=O)OC(C)(C)C)c2C(=O)N1` reads -25.3%; that for `COc1ccccc1-n1c(SCC(=O)Nc2ccc(Cl)cc2)nc(O)c(Cc2ccccc2)c1=O`, -7.65%. For `Cc1cccc(-n2ncc(Cl)c(Cl)c2=O)c1`, the inhibition was 52.4% (active).

For the origin of these results see PubChem BioAssay AID504558 (Broad Institute, 2011).
